In PubChem BioAssay (Tox21):
Inconclusive results are not listed. Active and inactive are the calls of the source. Unless noted, calls come from the whole dose curve.

Columns and labels:
[1] = Nuclear factor erythroid 2-related factor 2/antioxidant responsive element (Nrf2/ARE) small molecule agonists: qHTS cell viability counter screen in human keratinocytes (AID 1919968; active = well fitted curve in the direction sought with a large enough effect in the repeat runs; an effect the other way counts as inactive or inconclusive; note: nearly all actives have a fitted effect of over 55% in size)
Procedure, shortened: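 KeratinoSens cells (HaCaT keratinocytes stably carrying an ARE-luciferase reporter) were seeded at 1,500 cells/well and rested 5 h at 37 C/5% CO2. They were then exposed to compounds in DMSO for 23 h. Viability was read by CellTiter-Fluor fluorescence after 1 h.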

[2] = Nuclear factor erythroid 2-related factor 2/antioxidant responsive element (Nrf2/ARE) small molecule agonists: luciferase reporter gene qHTS assay in human keratinocytes (AID 1919969); note: nearly all actives have a fitted effect of over 35% in size; note: potency is the fitted concentration of half-maximal effect
[3] = biological target: Gonadotropin-releasing hormone receptor (Homo sapiens) (UniProt P30968); assay: Human gonadotropin-releasing hormone receptor (GnRHR) small molecule agonists, calcium flux assay in GnRHR-HEK293 cells (AID 1920063); note: nearly all actives have a fitted effect of over 35% in size
Chain of Gonadotropin-releasing hormone receptor (Homo sapiens) (P30968 whole entry, looked up): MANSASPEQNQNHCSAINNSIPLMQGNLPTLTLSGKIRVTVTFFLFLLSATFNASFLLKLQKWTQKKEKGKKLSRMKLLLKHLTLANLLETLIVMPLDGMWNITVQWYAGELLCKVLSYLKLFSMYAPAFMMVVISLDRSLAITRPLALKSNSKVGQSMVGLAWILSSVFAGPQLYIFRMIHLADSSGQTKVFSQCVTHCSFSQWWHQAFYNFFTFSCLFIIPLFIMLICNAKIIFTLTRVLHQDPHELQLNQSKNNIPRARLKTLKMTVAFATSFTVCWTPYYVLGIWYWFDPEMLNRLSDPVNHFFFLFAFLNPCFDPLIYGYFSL
Procedure, shortened: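 HEK293 cells stably expressing human GnRHR were plated 18 h at 37 °C, loaded with calcium dye 1 h at 37 °C, then given compound in agonist mode; fluorescence (Ex/Em 480/540) read kinetically for 3 min at 1 s intervals.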

[4] = biological target: KiSS-1 receptor (Homo sapiens) (UniProt Q969F8); assay: Human kisspeptin (KISS1R) small molecule agonists, calcium flux assay in KISS1R-HEK293 cells (AID 1920064; active = well fitted curve in the direction sought with a large enough effect in the repeat runs; an effect the other way counts as inactive or inconclusive)
Chain of KiSS-1 receptor (Homo sapiens) (Q969F8 whole entry, looked up): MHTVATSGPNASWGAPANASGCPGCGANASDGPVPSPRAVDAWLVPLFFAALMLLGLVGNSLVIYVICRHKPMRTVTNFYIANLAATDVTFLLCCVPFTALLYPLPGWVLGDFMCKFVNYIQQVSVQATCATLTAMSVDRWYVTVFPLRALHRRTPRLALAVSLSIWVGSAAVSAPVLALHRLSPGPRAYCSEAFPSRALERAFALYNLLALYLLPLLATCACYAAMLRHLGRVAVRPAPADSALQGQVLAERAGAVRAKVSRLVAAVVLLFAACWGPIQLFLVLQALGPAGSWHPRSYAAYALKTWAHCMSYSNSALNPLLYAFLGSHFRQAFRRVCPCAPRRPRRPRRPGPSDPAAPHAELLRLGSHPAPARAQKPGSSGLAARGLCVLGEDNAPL
Procedure, shortened: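 HEK293 cells stably expressing human KISS1R were plated 18 h at 37 °C, loaded with calcium dye for 1 h at 37 °C, then given compound by pin tool. Fluorescence (Ex/Em 480/540) was read kinetically for 3 min.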

[5] = p53 small molecule agonists, cell-based qHTS assay with human liver microsomes (AID 1963577);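 note: p53 response element beta-lactamase reporter cells with liver microsomes plus NADPH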
Procedure, shortened: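 Steps: plate p53RE-bla cells, incubate 5 h at 37 C; add compound in DMSO; add microsomes (0.5 mg/mL final) and NADPH (0.5 mg/mL final); incubate 16 h at 37 C; add LiveBLAzer, 2 h RT; read fluorescence.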

[6] = p53 small molecule agonists, cell-based qHTS assay with rat liver microsomes (AID 1963578)
Procedure, shortened: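 Metabolic activation is supplied by rat liver microsomes with NADPH (each 0.5 mg/mL final). p53RE-bla cells incubate with compound 16 h at 37 C; reporter activity is measured by LiveBLAzer fluorescence.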

[7] = p53 small molecule agonists, cell-based qHTS assay with rat liver microsomes: qHTS cell viability counter screen (AID 1963580); note: nearly all actives have a fitted effect of over 45% in size
Procedure, shortened: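 p53RE-bla HCT-116 cells were exposed 16 h at 37 C to compounds with rat liver microsomes (0.5 mg/mL) and NADPH (0.5 mg/mL). Viability was measured in the same wells as ATP content by CellTiter-Glo luminescence.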

[8] = p53 small molecule agonists, cell-based qHTS assay: qHTS cell viability counter screen (AID 1963581); note: nearly all actives have a fitted effect of over 45% in size
Procedure, shortened: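 p53RE-bla HCT-116 cells were exposed to compounds for 16 h at 37 C; after the beta-lactamase FRET read in the same wells, CellTiter-Glo was added and luminescence (intracellular ATP) read after 30 min at room temperature.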

[9] = p53 small molecule agonists, cell-based qHTS assay (AID 1963582; active = well fitted activation curve with a large enough effect in the signal ratio in the repeat runs, not every such curve was filed as active; the % refers to the signal ratio)
Procedure, shortened: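 p53RE-bla beta-lactamase reporter cells rested 5 h at 37 C/5% CO2, then received compounds in DMSO by pin transfer and were incubated 16 h at 37 C. LiveBLAzer B/G FRET substrate was loaded for 2 h at room temperature before fluorescence reading.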

[10] = biological target: 5-hydroxytryptamine receptor 2A (Homo sapiens) (UniProt P28223); assay: 5-hydroxytryptamine receptor 2A (HTR2A) small molecule antagonists, cell-based qHTS assay (AID 1963586); note: nearly all actives have a fitted effect of over 45% in size
Chain of 5-hydroxytryptamine receptor 2A (Homo sapiens) (P28223 whole entry, looked up): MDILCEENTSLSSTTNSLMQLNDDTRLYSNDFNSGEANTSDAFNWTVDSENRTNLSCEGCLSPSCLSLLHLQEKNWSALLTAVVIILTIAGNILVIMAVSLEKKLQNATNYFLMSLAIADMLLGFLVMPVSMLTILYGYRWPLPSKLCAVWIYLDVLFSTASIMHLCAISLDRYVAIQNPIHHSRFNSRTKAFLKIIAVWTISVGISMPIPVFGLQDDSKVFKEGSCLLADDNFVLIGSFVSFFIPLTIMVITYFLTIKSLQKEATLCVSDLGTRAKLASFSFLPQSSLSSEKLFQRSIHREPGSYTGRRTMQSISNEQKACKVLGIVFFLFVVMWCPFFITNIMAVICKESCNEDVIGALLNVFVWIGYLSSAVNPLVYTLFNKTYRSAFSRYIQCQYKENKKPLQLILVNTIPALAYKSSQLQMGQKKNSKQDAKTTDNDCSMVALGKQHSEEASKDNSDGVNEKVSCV
Procedure, shortened: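 Antagonist-mode intracellular calcium assay: DOI (4 nM) added after 5 min compound pre-incubation at room temperature to dye-loaded HTR2A-CHO cells. Fluorescence followed for 3 min, sampled every second.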

[11] = biological target: 5-hydroxytryptamine receptor 2A (Homo sapiens) (UniProt P28223); assay: 5-hydroxytryptamine receptor 2A (HTR2A) small molecule agonists, cell-based qHTS assay (AID 1963587); note: nearly all actives have a fitted effect of over 30% in size
Procedure, shortened: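 CHO cells stably expressing human HTR2A, plated 18 h, loaded with calcium dye 1 h at 37 C. Agonist mode: compounds added and intracellular calcium fluorescence recorded kinetically for 2 min at 1 sec intervals.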

[12] = biological target: Muscarinic acetylcholine receptor M1 (Homo sapiens) (UniProt P11229); assay: Cholinergic receptor muscarinic 1 (CHRM1) small molecule antagonists, cell-based qHTS assay (AID 1963588); note: nearly all actives have a fitted effect of over 40% in size
Chain of Muscarinic acetylcholine receptor M1 (Homo sapiens) (P11229 whole entry, looked up): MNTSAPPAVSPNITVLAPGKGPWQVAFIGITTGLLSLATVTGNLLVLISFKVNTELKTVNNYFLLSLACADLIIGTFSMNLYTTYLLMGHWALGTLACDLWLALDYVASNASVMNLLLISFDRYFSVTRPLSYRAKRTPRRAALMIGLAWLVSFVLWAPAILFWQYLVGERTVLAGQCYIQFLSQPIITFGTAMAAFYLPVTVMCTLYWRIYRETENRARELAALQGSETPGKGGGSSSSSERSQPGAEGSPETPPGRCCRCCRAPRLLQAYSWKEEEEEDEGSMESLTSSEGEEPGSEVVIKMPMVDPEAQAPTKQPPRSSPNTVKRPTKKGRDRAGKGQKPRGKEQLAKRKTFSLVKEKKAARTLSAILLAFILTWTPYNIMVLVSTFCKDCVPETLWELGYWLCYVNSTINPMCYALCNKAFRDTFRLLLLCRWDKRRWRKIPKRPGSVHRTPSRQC
Procedure, shortened: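 CHRM1-CHO calcium-flux assay, antagonist mode. Cells were seeded 18 h, dye-loaded 1 h at 37 C and given compound for 5 min at RT, then acetylcholine was added at 50nM. FDSS fluorescence was read 3 min; 15 concentrations, three runs.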

[13] = biological target: Muscarinic acetylcholine receptor M1 (Homo sapiens) (UniProt P11229); assay: Cholinergic receptor muscarinic 1 (CHRM1) small molecule agonists, cell-based qHTS assay (AID 1963589); note: nearly all actives have a fitted effect of over 35% in size
Procedure, shortened: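 CHO cells stably expressing human CHRM1, seeded 18 h at 37 C/5% CO2, dye-loaded 1 h at 37 C, then given compound in agonist mode; intracellular calcium fluorescence read kinetically at 1 s intervals. Fifteen concentrations, three independent runs.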

[14] = cAMP Responsive Elements (CRE) small molecule agonists, cell-based qHTS assay (AID 1963590)
Procedure, shortened: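 CRE-bla HEK 293T cells in DMEM with 10% dialyzed FBS, NEAA, pyruvate and 25 mM HEPES were plated 18 h at 37 C/5% CO2, then exposed to compounds in DMSO for 3 h before LiveBLAzer B/G FRET substrate addition.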

[15] = cAMP Responsive Elements (CRE) small molecule antagonists, cell-based qHTS assay (AID 1963591; active = well fitted inhibition curve with a large enough effect in the signal ratio in the repeat runs, not every such curve was filed as active; the % refers to the signal ratio)
Procedure, shortened: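 CRE-bla HEK293T cells were plated 18 h at 37 °C/5% CO2, pinned with compound in DMSO, then stimulated with NKH477 at 0.25 uM final for 3 h. LiveBLAzer B/G FRET substrate was added and plates incubated 2 h at room temperature.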

[16] = biological target: Beta-2 adrenergic receptor (Homo sapiens) (UniProt P07550); assay: Adrenergic beta2 receptor (ADRB2) small molecule antagonists, cell-based qHTS assay (AID 1963592); note: series mostly up to about 92 µM; nearly all actives have a fitted effect of over 50% in size
Chain of Beta-2 adrenergic receptor (Homo sapiens) (P07550 whole entry, looked up): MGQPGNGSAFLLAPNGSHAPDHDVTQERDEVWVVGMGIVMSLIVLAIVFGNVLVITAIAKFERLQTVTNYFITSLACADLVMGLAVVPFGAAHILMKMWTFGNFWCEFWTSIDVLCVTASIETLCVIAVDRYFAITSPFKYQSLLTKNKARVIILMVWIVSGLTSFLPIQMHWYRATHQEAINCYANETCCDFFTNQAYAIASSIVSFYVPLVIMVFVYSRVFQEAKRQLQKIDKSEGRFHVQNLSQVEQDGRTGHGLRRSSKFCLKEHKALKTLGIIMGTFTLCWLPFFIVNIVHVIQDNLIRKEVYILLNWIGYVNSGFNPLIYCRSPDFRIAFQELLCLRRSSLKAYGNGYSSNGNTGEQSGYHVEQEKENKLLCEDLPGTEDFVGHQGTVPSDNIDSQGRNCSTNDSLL
Procedure, shortened: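 Cells (CHO, stable ADRB2 overexpression) incubated 18-20hr at 37C; compounds added from DMSO; agonist mix (1nM isoproterenol, 100uM IBMX, 25uM Ro-20-1724) added; 0.5hr RT; d2-cAMP and anti-cAMP-cryptate added; 1hr RT; 665/615 nm read.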

[17] = biological target: D(2) dopamine receptor (Homo sapiens) (UniProt P14416); assay: Dopamine D2 receptor (DRD2) small molecule agonists, cell-based qHTS assay (AID 1963594); note: nearly all actives have a fitted effect of over 35% in size
Chain of D(2) dopamine receptor (Homo sapiens) (P14416 whole entry, looked up): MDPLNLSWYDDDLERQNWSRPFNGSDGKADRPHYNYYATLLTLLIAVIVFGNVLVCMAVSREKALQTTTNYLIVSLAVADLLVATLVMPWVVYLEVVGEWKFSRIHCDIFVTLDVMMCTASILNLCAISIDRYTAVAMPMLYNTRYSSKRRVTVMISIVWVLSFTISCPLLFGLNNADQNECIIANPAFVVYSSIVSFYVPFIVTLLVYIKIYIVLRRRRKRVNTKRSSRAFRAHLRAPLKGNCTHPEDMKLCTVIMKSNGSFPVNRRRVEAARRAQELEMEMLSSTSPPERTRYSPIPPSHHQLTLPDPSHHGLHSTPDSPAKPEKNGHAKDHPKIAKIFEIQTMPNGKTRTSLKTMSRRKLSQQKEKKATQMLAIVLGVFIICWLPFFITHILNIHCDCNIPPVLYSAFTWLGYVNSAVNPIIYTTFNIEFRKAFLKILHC
Procedure, shortened: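 HEK293 cells stably expressing human DRD2, pre-treated with PDE inhibitor Ro20-1724 (0.1 mM final) and compound 10 min at room temperature, then stimulated with NKH477 (200nM […]) for 30 min. cAMP read by HTRF (665/620 nm).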

[18] = biological target: D(2) dopamine receptor (Homo sapiens) (UniProt P14416); assay: Dopamine D2 receptor (DRD2) small molecule antagonists, cell-based qHTS assay (AID 1963595; active = well fitted inhibition curve with a large enough effect in the signal ratio in the repeat runs, with a control signal flat; the % refers to the signal ratio; note: potency is the fitted concentration of half-maximal effect)
Procedure, shortened: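 Cells were plated and grown for 24 h at 37 °C. Ro20-1724 (0.1 mM final) went in first, then compound for 10 min. NKH477 (200 nM) with quinpirole (12 nM) followed for 30 min at RT, then HTRF detection reagents for 1 h.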

[19] = p53 small molecule agonists, cell-based qHTS assay with human liver microsomes: qHTS cell viability counter screen (AID 1963579); note: nearly all actives have a fitted effect of over 45% in size
Procedure, shortened: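 After the 460/530 nm beta-lactamase read, CellTiter-Glo was added to the same wells and luminescence measured after 30 min at room temperature, giving viability of p53RE-bla cells treated 16 h with compounds plus microsomes and NADPH.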

Measured: Potency

Cc1cc(OI)c(C(C)C)cc1-c1cc(C(C)C)c(OI)cc1C
not listed: [19]
inactive: all other assays above

CN(C)CCCN1c2ccccc2Sc2ccccc21
active: [18] 29.8 µM
inactive: [1] | [2] | [3] | [4] | [5] | [6] | [7] | [14] | [15] | [17]

OCC(O)[C@@H](O)[C@H](O)[C@H](O)CO[C@H]1O[C@H](CO)[C@@H](O)[C@H](O)[C@H]1O (stereo not given in full)
not listed: [9] | [16]
inactive: all other assays above

O=[N+]([O-])c1ccc(/C=N\O)o1
active: [2] 23.7 µM
not listed: [16] | [19]
inactive: all other assays above

CCOC(=O)CC(CC(=O)OCC)(OC(C)=O)C(=O)OCC
not listed: [8] | [9]
inactive: all other assays above

BrCCCCCBr
not listed: [9]
inactive: all other assays above

COc1cc2c3cc1Oc1cc(ccc1O)C[C@@H]1c4c(cc(OC)c(O)c4Oc4ccc(cc4)C[C@@H]3N(C)CC2)CC[N+]1(C)C
not listed: [10] | [11] | [12] | [13]
inactive: all other assays above

CCCCC(CC)C(=O)OC(C)C (stereo not given)
not listed: [9] | [12]
inactive: all other assays above
